Test results as given in PubChem BioAssay (NCATS).
Results filed as inconclusive are left out. The source made the active and inactive calls. The call rests on the fitted dose curve; in most records, active means well fitted cell-killing curve with a large enough effect; inconclusive means small, poorly fitted or top-dose-only effect, or effect the other way; inactive means flat fitted curve, though single readings scatter.

Experiments:
Assay in all cases: Primary qHTS to identify gynecologic anti-cancer compounds using libraries of approved drugs and bioactive compounds (AID 1345084); further: nearly all actives have a fitted effect of over 55% in size
C33A = settings: Gynecologic cancer cell panel viability, ATPlite luminescence, 48 h; series mostly up to 57.5 µM
Outline: (§1)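 Five-point cytotoxicity, 48 h drug exposure at 37 C, 5% CO2, on cells seeded 16 h beforehand. ATP content read by ATPlite luminescence.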

CAOV3 = settings: Gynecologic cancer cell panel viability, ATPlite luminescence, 48 h; series mostly up to 57.5 µM
Outline: as §1

CASKI = settings: Gynecologic cancer cell panel viability, ATPlite luminescence, 48 h; series mostly up to 57.5 µM
Outline: as §1

Es-2 = settings: Gynecologic cancer cell panel viability, ATPlite luminescence, 48 h; series mostly up to 57.5 µM
Outline: as §1

HeLa = settings: Gynecologic cancer cell panel viability, ATPlite luminescence, 48 h; series mostly up to 57.5 µM
Outline: as §1

Hek293T = settings: Gynecologic cancer cell panel viability, ATPlite luminescence, 48 h, control line for the selectivity index; series mostly up to 57.5 µM
Outline: as §1

JEG-3 = settings: Gynecologic cancer cell panel viability, ATPlite luminescence, 48 h; series mostly up to 57.5 µM
Outline: as §1

OV90 = settings: Gynecologic cancer cell panel viability, ATPlite luminescence, 48 h; series mostly up to 57.5 µM
Outline: as §1

PA-1 = settings: Gynecologic cancer cell panel viability, ATPlite luminescence, 48 h; series mostly up to 57.5 µM
Outline: as §1

SKOV3 = settings: Gynecologic cancer cell panel viability, ATPlite luminescence, 48 h; series mostly up to 57.5 µM
Outline: as §1

Tov-21-G = settings: Gynecologic cancer cell panel viability, ATPlite luminescence, 48 h; series mostly up to 57.5 µM
Outline: as §1

Tov112D = settings: Gynecologic cancer cell panel viability, ATPlite luminescence, 48 h; series mostly up to 57.5 µM
Outline: as §1

Measured: Potency

C=C(C)C1CCC2(C(=O)O)CCC3(C(=O)O)C(CCC4C5(C)CCC(O)C(C)(C(=O)O)C5CCC43C)C12 (stereo not given)
inactive: all assays above

CC(=O)OC1C(OC(=O)c2ccccc2)C2C(C)(C)CC(=O)CC2(C)C23CCC(C)(C2)C(O)CC13 (stereo not given)
inactive: all assays above

O=C(O)c1cccc(S(=O)(=O)N2CCc3ccccc3C2)c1
inactive: all assays above

CC(=O)N1CCc2ccc(O)c(OC3OC(COC4OCC(O)(CO)C4O)C(O)C(O)C3O)c2C1Cc1ccc(O)cc1 (stereo not given)
inactive: all assays above

Cc1cc(Nc2nc(NC(C)c3ncc(F)cn3)ncc2Cl)n[nH]1 (stereo not given)
inactive: all assays above

Cn1cc(-c2ccc3nnc(Sc4ccc5nn(C)cc5c4)n3n2)cn1
inactive: all assays above

O=C(/C=C/c1ccc(O)cc1)N[C@@H](Cc1ccc(O)cc1)C(=O)O
inactive: all assays above

NC1CCCCN(c2c(F)cc3c(=O)c(C(=O)O)cn(C4CC4)c3c2Cl)C1 (stereo not given)
inactive: all assays above

CC(C)[C@H]1CC[C@@]2(O)COC(=O)[C@H]2[C@@H]1/C=C(\CO)C(=O)O
inactive: all assays above

C=CC/C=C\C/C=C\CCCCCCCc1cccc(O)c1C(=O)O
inactive: all assays above

CC1=C2C3OC(=O)C(C)C3(O)CCC2(C)CCC1O (stereo not given)
inactive: all assays above

CC1(C)CCC[C@]2(C)[C@H]3CC(=O)O[C@]3(C)CC[C@@H]12
inactive: all assays above

CC(C)(C)c1ccc(S(=O)(=O)Nc2ccc(Cl)cc2C(=O)c2cc[n+]([O-])cc2)cc1
inactive: all assays above

Cc1ccc(NC(=O)C(=O)NC2CC(C)(C)NC(C)(C)C2)cc1
inactive: all assays above

CC1=CC(=O)[C@H]2C(C)(C)CCC[C@]2(C)[C@@]1(O)CO
inactive: all assays above
